According to the supplement of paper PMC6555819:

These sequences were tested on LXRa homodimer (NR concentration 270 nM) (assay: PBM binding z-score (relative to random genomic background probes); higher = stronger binding; sequences stand for … in GC…GCGATTGACAGCGTAGAATGAAGG).
How it was run: (§1)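 Random background probes are the reference for binding z-scores. These scores derive from regression-normalized fluorescence on custom Agilent 4×180K protein-binding microarrays incubated 1 h with ligand-free nuclear receptor dimers. Binding was detected with antibodies against each partner (one per run).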

Sequence | PBM binding z-score
TATACAGGGTCAAATGCCAGAGTACGAATGTCGA | 3.82
GTACCAAGGTGAATAGGTCGTTCATGAGTAGGCG | 0.137
GCTTACGGGTCAAAGGTTCTAGCATGAATAGAAT | -0.0816
CTCAAAAGGTCGGTTGAGGTGAGTATACGGATAA | -0.331
GGAACGAGGGCAAGTTGATAACAGAGTTTGATGG | -0.071
CCTGCTAGGTCATGGTCAGCCAATCTACAGTATG | -0.0941
ACTCGGAGGACAAAGGTCGGAGCTACGCCAGTGA | -0.439
CCTACTGGGCCAAAAAGGTCAGTGATGCCGATAA | 0.693
TGAATGAGGTTAAAGATCAGGGTACGTGGCGTCG | -0.149
GATGCAGGGTCAGCTAGAGGCCAGAGTATGGAAA | -0.565
TCTCGGAGGACACGAAAGGTCAAAGCTCGACATC | 6.31
ACTAGCAGGCCAAGTTTGTGTCACTCAAACAAAG | -0.358
CCTCGGAGGGCAGAAGGTCAGAGCTGTCCGCTTT | -0.356
GCGGCTAGGTCAGGTTGGTCAGCTAACGGGTACG | -0.172
CTCGAAAGGTCGGTTGAGGTGAGTATGCGGATAA | -0.105
TCTAGTTGGTCAAAGGGCACACACTCGAAATGCG | 0.344
TCATATAGGTAAAAGTTGAAAGTCGGTGTGGTAA | 0.41
CAAACTAGGTCAAGAGGTCAAAGTGCGCTTCCCG | 5.76
TTACCAAGCTGAAAGGTCGTTGATGCACGCCTTG | -0.316
CTCGAAAGGTCGGCTGAGGTGAGTATACGGATAA | -0.364

Sequence | PBM binding z-score
ATATGTAGGCTAAGGGTCATTCAGGTTGGTTCGC | 1.84
TCGAGTAGGTTACCAATCGGGCATTCAGCTTTCT | -0.836
ATATGTAGGTTAAGGGTCATTCACGTTGGTTCGC | 2.96
ATCGAAAGGTCGAAGGTGAGTATACCCACCCGAA | 0.189
ACTCGGCGGACAAAGGTCAGAGCTACGCCAGTGA | 1.32
CGTCCAAGGTCATAGGAGGTCAGTGGAGACAGAT | 5.5
GCTGCTAGGTCAGGTTGGTGAGCTAACGGGTACG | -0.365
CAAACTCGGTCACCGGAAGGTCAAAGTCCGCATG | 4.93
AGAATGAGGTTATACGTAGATCAGGGCAGAAAGT | 0.241
TCTATTAGTTGAAGGGCAATCGACGAGTCCGTTT | 0.341
GCTAGTTGGTCAGTAGAAGGTCACACACCGGTCG | 2.32
CTAACTAGGTCAGAACAGGACAGTGAAGGATGAT | 0.159
TTACCAAGGTGAAAGCTCGTTGATGCACGCCTTG | -0.701
ATCGAAAGGTCGTAAGGTGAGTATACAGAAAGGC | 0.462
TGAATGAGGTTAAAGATCAGCGAACGTGGCGTCG | -0.568
GATACTGGGTCAAGGCCAGAGTACGCGTATTGAT | -0.0541
TCATGTAGGTAAACAGGTGAAAGTCCGTAAGTTA | -0.185
CCTCGTTGGTCAAGGTCACACACGCTATAGGTAC | 2.8
TCTTGTAGATCAATAGAGGTTACGAAAGTGCGCT | 0.474

These sequences were tested on LXRb:RXRa (NR concentration 270 nM, RXRa partner concentration 90 nM) in the same assay as above.
How it was run: as §1

Sequence | PBM binding z-score
TATACAGGGTCAAATGCCAGAGTACGAATGTCGA | 5.33
GTACCAAGGTGAATAGGTCGTTCATGAGTAGGCG | 0.601
GCTTACGGGTCAAAGGTTCTAGCATGAATAGAAT | 4.09
CTCAAAAGGTCGGTTGAGGTGAGTATACGGATAA | 1.63
GGAACGAGGGCAAGTTGATAACAGAGTTTGATGG | 0.262
CCTGCTAGGTCATGGTCAGCCAATCTACAGTATG | 1.68
ACTCGGAGGACAAAGGTCGGAGCTACGCCAGTGA | 0.689
CCTACTGGGCCAAAAAGGTCAGTGATGCCGATAA | 2.27
TGAATGAGGTTAAAGATCAGGGTACGTGGCGTCG | 1.67
GATGCAGGGTCAGCTAGAGGCCAGAGTATGGAAA | 2.29
TCTCGGAGGACACGAAAGGTCAAAGCTCGACATC | 4.92
ACTAGCAGGCCAAGTTTGTGTCACTCAAACAAAG | -0.814
CCTCGGAGGGCAGAAGGTCAGAGCTGTCCGCTTT | 1.12
GCGGCTAGGTCAGGTTGGTCAGCTAACGGGTACG | 0.648
CTCGAAAGGTCGGTTGAGGTGAGTATGCGGATAA | 1.27
TCTAGTTGGTCAAAGGGCACACACTCGAAATGCG | 1.48
TCATATAGGTAAAAGTTGAAAGTCGGTGTGGTAA | 1.21
CAAACTAGGTCAAGAGGTCAAAGTGCGCTTCCCG | 5.71
TTACCAAGCTGAAAGGTCGTTGATGCACGCCTTG | 1.04
CTCGAAAGGTCGGCTGAGGTGAGTATACGGATAA | 1.86

Sequence | PBM binding z-score
ATATGTAGGCTAAGGGTCATTCAGGTTGGTTCGC | 3.73
TCGAGTAGGTTACCAATCGGGCATTCAGCTTTCT | -0.125
ATATGTAGGTTAAGGGTCATTCACGTTGGTTCGC | 4.5
ATCGAAAGGTCGAAGGTGAGTATACCCACCCGAA | 2.86
ACTCGGCGGACAAAGGTCAGAGCTACGCCAGTGA | 2.86
CGTCCAAGGTCATAGGAGGTCAGTGGAGACAGAT | 6.44
GCTGCTAGGTCAGGTTGGTGAGCTAACGGGTACG | 0.053
CAAACTCGGTCACCGGAAGGTCAAAGTCCGCATG | 3.86
AGAATGAGGTTATACGTAGATCAGGGCAGAAAGT | 1.77
TCTATTAGTTGAAGGGCAATCGACGAGTCCGTTT | 0.908
GCTAGTTGGTCAGTAGAAGGTCACACACCGGTCG | 2.24
CTAACTAGGTCAGAACAGGACAGTGAAGGATGAT | 0.586
TTACCAAGGTGAAAGCTCGTTGATGCACGCCTTG | -0.367
ATCGAAAGGTCGTAAGGTGAGTATACAGAAAGGC | 2.98
TGAATGAGGTTAAAGATCAGCGAACGTGGCGTCG | 1.62
GATACTGGGTCAAGGCCAGAGTACGCGTATTGAT | 1.22
TCATGTAGGTAAACAGGTGAAAGTCCGTAAGTTA | 0.487
CCTCGTTGGTCAAGGTCACACACGCTATAGGTAC | 3.8
TCTTGTAGATCAATAGAGGTTACGAAAGTGCGCT | 2.05
